A selection: hits, their analogues and other compounds. The true share with any hit is near 4.5%.
Beta cell apopt: blocks beta cell apoptosis. INS-1E cytokine-induced death, ATP luminescence, 48 h; percent of positive-control rescue, neutral wells zero. protection from apoptosis, % (no concentration beside the values). 300,000 compounds, 0.8% hits. AID 435005;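 active = Every replicate reaches about 75%, or at least half do and their mean reaches it too, limit read from the data; inconclusive = At least half of replicates reach the limit but their mean does not; inactive = Under half of replicates reach the limit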;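 also: 0% = cytokine-treated negative control wells and 100% = positive control rescue; higher means more ATP so stronger rescue from cytokine killing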
Mdm2 MdmX PPI: inhibitors of human Mdm2/MdmX interaction; SaOS-2 split-luciferase Mdm2/MdmX complementation, luminescence; 330,000 compounds, 3% hits; O15151+Q00987; inhibition, % at 8 µM; AID 485346;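 active = inhibition of at least 50% at 8 µM in the primary screen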
Target sequence (O15151 whole entry, looked up): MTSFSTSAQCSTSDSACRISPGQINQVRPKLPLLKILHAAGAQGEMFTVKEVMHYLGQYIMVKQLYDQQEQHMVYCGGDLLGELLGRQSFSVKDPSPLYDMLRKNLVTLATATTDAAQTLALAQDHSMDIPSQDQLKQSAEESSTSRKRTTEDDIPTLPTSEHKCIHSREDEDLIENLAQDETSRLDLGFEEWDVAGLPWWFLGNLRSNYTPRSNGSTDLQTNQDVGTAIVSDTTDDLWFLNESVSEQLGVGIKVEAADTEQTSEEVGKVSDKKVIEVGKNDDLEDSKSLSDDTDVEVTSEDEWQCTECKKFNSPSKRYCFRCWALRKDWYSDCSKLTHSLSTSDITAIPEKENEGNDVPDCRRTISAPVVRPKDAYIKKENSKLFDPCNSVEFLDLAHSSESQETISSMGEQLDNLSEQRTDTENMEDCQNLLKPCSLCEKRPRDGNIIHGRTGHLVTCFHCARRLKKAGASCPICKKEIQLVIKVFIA
Target sequence (Q00987 whole entry, looked up): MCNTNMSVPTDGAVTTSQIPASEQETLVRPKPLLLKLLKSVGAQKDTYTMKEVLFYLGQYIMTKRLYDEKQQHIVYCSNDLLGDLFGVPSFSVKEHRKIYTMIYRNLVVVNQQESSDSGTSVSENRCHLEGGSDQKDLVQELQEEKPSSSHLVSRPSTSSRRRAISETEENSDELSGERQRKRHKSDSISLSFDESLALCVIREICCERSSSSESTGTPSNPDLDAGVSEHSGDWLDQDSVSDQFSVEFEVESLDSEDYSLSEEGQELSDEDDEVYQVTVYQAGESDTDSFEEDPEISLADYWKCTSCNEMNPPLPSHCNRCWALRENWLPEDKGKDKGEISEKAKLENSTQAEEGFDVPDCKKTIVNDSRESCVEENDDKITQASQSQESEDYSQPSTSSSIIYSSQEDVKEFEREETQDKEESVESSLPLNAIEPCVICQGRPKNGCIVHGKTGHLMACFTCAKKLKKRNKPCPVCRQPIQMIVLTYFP
Gli-Sufu antag: Gli-Sufu pathway antagonism; inhibition, % at 5 µM; 340,000 compounds, 0.74% hits; Sufu-KO-LIGHT fibroblasts, Gli luciferase reporter luminescence;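 active = inhibition above about 55%, limit read from the data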;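 also: 0% = DMSO-treated cells and 100% = wells with medium but no cells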
Jurkat NFkB inh: lowers PMA/ionomycin-induced NF-kB signal in Jurkat cells; PMA/ionomycin-induced NF-kB luciferase reporter, luminescence; inhibition, % at 4 µM; 330,000 compounds, 0.53% hits; in the data active = inhibition above about 50%
CSC inhib: blocks cancer stem cells; cancer stem cell-like cells viability, luminescence; inhibition, % at 7.5 µM; 300,000 compounds, 1.1% hits; in the data active = inhibition above about 75%; inconclusive = no clear call, values can overlap the other calls; tested in HMLE shEcad cells
697 NFkB inh: inhibitors of the PMA/ionomycin-induced NF-kB reporter in 697 B cells; 697 B-cell NF-kB luciferase reporter, 16 h; inhibition, % at 4 µM; 330,000 compounds, 0.33% hits; AID 435022; in the data active = inhibition above about 35%
Mdm2 MdmX conf: human Mdm2/MdmX binding inhibition, confirmed; 10,000 compounds, 55% hits; luminescent assay; inhibition, % at 8 µM; shares compounds with Mdm2 MdmX PPI; AID 489028; in the data active = inhibition above about 40%
Full FLuc ctr: counter-screen for Mdm2/MdmX inhibitors: full-length luciferase | shares compounds with Mdm2 MdmX PPI | SaOS-2 full-length luciferase counterscreen, luminescence | inhibition, % at 8 µM | 6,200 compounds, 77% hits | AID 504607;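 active = mean inhibition at 8 µM reaching about 37%, which flags the compound as non-specific, limit read from the data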;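 also: p53-null SaOS-2 cells with luciferase driven by a doxycycline-inducible promoter; compound on cells about two nights before reading with doxycycline added after day one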
* marks the source's active call; other numbers are inactive results; ? = inconclusive; nt = no result given.

SMILES | Beta cell apopt | Mdm2 MdmX PPI | Gli-Sufu antag | Jurkat NFkB inh | CSC inhib | 697 NFkB inh | Mdm2 MdmX conf | Full FLuc ctr
Cc1nn(Cc2ccccc2)c(C)c1CNC(=O)[C@H](C)N=C1NS(=O)(=O)c2ccccc21 | 4.0 | nt | 6.8 | nt | -16.3 | nt | nt | nt
O=C1CCNc2cc3ccccc3cc21 | -11.4 | 65.2* | -5.7 | 12.8 | 22.8 | -6.8 | 61.3* | 48.8*
O=C(NCc1ccc2c(c1)OCO2)C1CCCN1C(=O)Nc1ccc(Cl)cc1 (stereo not given) | -0.8 | 3.4 | 5.0 | -3.7 | -3.3 | 18.1 | nt | nt
COc1ccc(CCNC(=O)c2nnn(-c3ccc4c(c3)OCCO4)c2N)cc1OC | 0.7 | 80.5* | 49.3 | 31.1 | -11.3 | -37.3 | 79.0* | 37.9*
S=c1[nH]nc(-c2cc(-c3ccccc3)n[nH]2)n1/N=C/c1ccccc1 | -7.4 | -7.6 | 9.3 | 1.2 | -11.5 | -21.7 | nt | nt
CN(C)C1CCN(Cc2cc(COCc3ccccc3)c3cccnc3c2O)C1 (stereo not given) | 77.5* | 67.3* | 57.0* | 25.4 | nt | -60.6 | 71.3* | 32.8
CC(=O)c1cccc(CN2CCC(C(=O)Nc3ccc(-c4cccc(C)c4)cc3)CC2)c1 | nt | 52.1* | 46.5 | 26.0 | 44.8 | -27.6 | 17.6 | nt
CCN(CC)CCOc1ccc(Br)cc1 | 2.6 | -6.6 | -1.3 | 0.8 | -3.3 | 19.9 | nt | nt
Cc1ccc(C(=O)NCCCN2CCN(CCCNC(=O)c3ccc(C)cc3)CC2)cc1 | -4.4 | 12.7 | 6.0 | -2.4 | -1.8 | 2.1 | nt | nt
O=C(NCc1ccccn1)Nc1cc(Cl)cc(Cl)c1 | 9.6 | 18.2 | 9.9 | -8.6 | 7.0 | 21.8 | nt | nt
COCC(C)N1CCC(n2nccc2NC(=O)CCCc2ccccc2)CC1 (stereo not given) | 5.7 | -10.3 | -2.8 | -2.0 | -10.2 | -3.2 | nt | nt
COc1ccc(CCNCC(O)Cn2c3ccccc3c3ccccc32)cc1OC (stereo not given) | -1.6 | 92.5* | 10.8 | 10.4 | -12.2 | 11.6 | 36.5 | 55.2*
Fc1cccc(NCCc2c[nH]c3ccccc23)n1 | 1.7 | 13.7 | -34.1 | -23.5 | 9.6 | -21.6 | nt | nt
COc1ccc(CN2CCN(CCCc3ccccc3)C(CCO)C2)cc1OC (stereo not given) | -6.4 | 5.7 | -7.9 | -5.8 | 23.8 | -5.5 | nt | nt
CCN(CC)CCOc1ccc2c(c1)C(=NO)c1cc(OCCN(CC)CC)ccc1-2 | ? | 95.8* | 3.6 | -21.1 | 68.7 | -10.3 | 90.5* | 43.9*
COC(=O)c1ccc(NC(=O)CSc2nc(=O)n3cccc(C)c3n2)cc1 | nt | -24.5 | -0.5 | 6.6 | -7.6 | 2.7 | nt | nt
CCn1cc(/C=C2\SC(=O)N(CC(=O)Nc3ccc4c(c3)OCO4)C2=O)c2ccccc21 | -5.7 | 67.9* | -10.9 | 14.3 | 3.8 | 17.2 | 46.9* | 90.7*
CC(C)c1[nH]nc2c1C(c1cccnc1)C(C#N)=C(N)O2 (stereo not given) | 1.5 | 8.8 | 4.9 | -2.1 | -2.8 | -1.1 | nt | nt
COc1ccc(CCN2C(=O)c3[nH]nc(-c4ccccc4O)c3C2c2cccc(Cl)c2)cc1 (stereo not given) | 40.0 | 76.1* | -6.8 | -4.7 | 18.1 | -10.1 | 57.1* | 74.4*
CCN(CC)S(=O)(=O)c1ccc(S(=O)(=O)N2CCC(C(=O)NC3CCN(Cc4ccccc4)CC3)CC2)cc1 | 0.6 | 69.9* | 27.3 | 4.9 | -12.5 | -1.2 | 12.1 | nt
CCOC(=O)C1=C(C)NC(C)=C(C(=O)OCC)C1C(=O)OCC(=O)NCCc1ccc(S(N)(=O)=O)cc1 | 2.2 | -3.3 | 30.0 | -6.0 | -0.2 | -15.6 | nt | nt
COC(=O)N1C(=O)[C@@](Cc2ccccc2)(c2ccccc2)N1C(=O)OC | -0.6 | 61.4* | 2.2 | 5.7 | 21.7 | 22.1 | 50.2* | 57.3*

Screens deposited in PubChem BioAssay by several laboratories.
